Sampled rows, rich in hits. Any-hit rate of the full collection: about 2.2%.
Mito fusion yeast – inhibitors of mitochondrial division or activators of mitochondrial fusion. 320,000 compounds, 0.23% hits. S. cerevisiae fusion-defective mutant growth rescue, CellTiterGlo 48 h. Potency, µM (titrated, usually from 46.1 µM), inactives show at the top dose growth rescue (activation), hits mostly activators; note: % of control where 0% means no effect; nearly all actives have a fitted effect of over 45% in size
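Temperature-sensitive fusion-defective S. cerevisiae (e.g. fzo1-1, mgm1-5) were grown with compound in YPEG medium (3% ethanol, 3% glycerol) for 48 hours at 37C. Growth rescue was measured as viability by CellTiterGlo luminescence after 10 minutes at ambient.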
TDP-43 yeast inh – inhibitors of TDP-43 toxicity in yeast. TDP-43 expressing yeast growth rescue, BacTiter-Glo, 24 h. Potency, µM (titrated, usually from 46.1 µM), without a hit: at the top dose growth rescue (activation), hits mostly activators. 410,000 compounds, 1.8% hits; note: % of control where 0% means no effect; nearly all actives have a fitted effect of over 50% in size
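Growth rescue of TDP-43-toxic yeast measured as ATP luminescence (BacTiter-Glo). Cells grown to mid-log in raffinose, induced in galactose at OD600=0.02, exposed to compound 24 hr at 30 deg C.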
Abeta rescue – A-beta toxicity reversal in yeast; yeast expressing A-beta42, growth rescue, OD600, 48 h; response scale: 0% DMSO, 100% iron-clioquinol control; Potency, µM (top dose mostly 46.1 µM), usual class: activators; 410,000 compounds, 0.063% hits; AID 1347071; note: nearly all actives have a fitted effect of over 55% in size
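Yeast growth medium received pinned compounds, then yeast cells expressing toxic A-beta were added; plates incubated at 30 C for 48 hr. Growth read as absorbance at 600 nm, normalized to DMSO and equimolar FeCl3 plus clioquinol controls.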
aSyn rescue – inhibitors of alpha-synuclein toxicity in yeast; Potency, µM (top dose mostly 46.1 µM), for inactives: at the top dose growth rescue (activation), usual class: activators; Yeast expressing alpha-synuclein, growth rescue, BacTiter-Glo, 24 h; 370,000 compounds, 0.14% hits; note: % of control where 0% means no effect; nearly all actives have a fitted effect of over 65% in size
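Readout is rescue of growth in alpha-synuclein-expressing yeast, so inhibitors of toxicity appear as activators. Growth after 24 hr at 30 deg C in galactose medium is quantified by luminescence.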
FUS yeast rescue – FUS proteinopathy suppression in yeast | S. cerevisiae FUS-expressing, growth rescue, OD600, 24 h | AID 1347120 | Potency, µM (series often up to 76.6 µM), usual class: activators | 390,000 compounds, 0.24% hits;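 note: plate controls were DMSO vehicle for no effect and reference control for full effect; nearly all actives have a fitted effect of over 55% in size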
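Toxicity suppression screen in FUS-yeast. Cells induced with 2% galactose, starting OD 0.005, treated 24hr at 30C with compounds at multiple final concentrations; growth by OD600.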
Starred values were filed as active, the others as inactive; i = inactive; ? = inconclusive; · = not tested or not shown. Calls come from the whole dose curve; as a rule, active = well fitted curve in the direction sought with a large enough effect; inconclusive = small, poorly fitted or top-dose-only effect, or another doubt; inactive = no such curve, though single readings can be large; an effect the other way counts as inactive or inconclusive. Potency is the fitted concentration of half-maximal effect.

SMILES	Mito fusion yeast	TDP-43 yeast inh	Abeta rescue	aSyn rescue	FUS yeast rescue
CCOc1cccc2sc(N3CCN(C(=O)C(C)(C)C)CC3)nc12	·	11µM*	i	·	i
O=C(C1CCC(=O)N(C2CCCCCC2)C1)N1CCN(c2ccccc2Cl)CC1 (stereo not given)	11%	35µM*	·	10%	?
Cc1c(C=O)c2ccccn2c1C(=O)c1ccccc1	11%	?	i	18µM*	i
CCN1C(=O)[C@H]2[C@@H](c3ccc(-c4ccc(Cl)c(Cl)c4)cc3)N[C@@](C)(C(=O)OC)[C@H]2C1=O	15%	20µM*	i	-9%	32µM*
CCOC(=O)C1=CCN(S(=O)(=O)c2ccccc2)C1c1ccc(Cl)cc1 (stereo not given)	·	35µM*	i	28%	i
CCCCCCCC(=O)N/N=C/c1ccc([N+](=O)[O-])o1	20µM*	20µM*	i	4%	i
O=C1C=C(C#Cc2ccccc2)C[C@@H](c2ccc(F)cc2)C1	·	18µM*	i	1%	i
COc1ccc(OC)c(CCNC(=O)CCc2cn(C)c3ccccc23)c1	-17%	3%	i	9%	i
O=C(N[C@@H]1C[C@@H]2O[C@@H](CO)CC[C@@H]2O[C@@H]1CCc1ccc(-c2cccnc2)cc1)c1cccc(F)c1	·	·	·	·	i
Cc1[nH]n(-c2ccccc2)c(=O)c1C=Nc1cccc2cccnc12	-7%	22µM*	i	-2%	·
COc1ccc(Nc2ncnc3c2nc2n3CCCC2)cc1Cl	·	13µM*	i	·	i
N#C/C=C1\n2c(nc3ccccc32)OC12CCCCC2	3%	16µM*	i	-2%	i
Nc1nc(Cl)cc(N2CCCC2)n1	12%	18%	i	3%	i
CS(=O)(=O)N1CCC[C@]2(CC[C@H](CCC#N)O2)C1	·	·	·	·	i
COC1=C(Nc2ccccc2)C(=O)c2ccccc2C1=O	3%	13µM*	i	0%	i
COc1ccc(Br)cc1C(=O)Nc1ccccc1N1CCN(C(=O)c2ccccc2)CC1	9%	3%	i	29%	?
COc1ccc(CN2CN3Cc4cc(F)ccc4C3CS2(=O)=O)cc1 (stereo not given)	·	·	·	·	i
O=C(Nc1ccccc1)N1CCCC(c2nc(-c3ccc(F)cc3)no2)C1 (stereo not given)	1%	?	i	16%	i
CCOc1ccc(NC(=S)NCc2ccc3c(c2)OCO3)cc1	1%	?	?	8%	i
Cc1nc(S(=O)(=O)N2CCOCC2)c(C#N)c(C)c1Cl	4%	13µM*	i	4%	i
O=C(c1cc(-c2ccc3c(c2)OCO3)on1)N1CCN(c2ccc(F)cc2)CC1	-7%	-7%	i	1%	i
CCc1ccc(-c2ccc(C(=O)O)cc2)nc1	-1%	35µM*	i	6%	i
O=C(Nc1c2c(nn1-c1ccc(F)cc1)CSC2)c1ccc(S(=O)(=O)N2CCOCC2)cc1	1%	-3%	i	2%	?
COC(=O)[C@H](C(C)C)N1Cc2nnn(CC3CCCCC3)c2-c2cc(F)ccc2S1(=O)=O	·	·	·	·	i
COc1cc(C(=O)Sc2ccc(C)cc2)cc(OC)c1OC	-9%	28µM*	i	-21%	·
SMILES	Mito fusion yeast	TDP-43 yeast inh	Abeta rescue	aSyn rescue	FUS yeast rescue
Cc1cc(SCC(=O)NC2CC2)nc2ccccc12	·	?	i	7%	i
COc1ccc(NC(=O)CN(C)C(=O)c2cc3c(s2)CCCCC3)cc1	5%	28µM*	i	0%	i
O=C(NC1CCN(Cc2ccccc2)CC1)c1ccccc1	15%	0%	i	-9%	i
Cc1ccc(S(=O)Cc2nc(-c3ccc(C(=O)NCc4cccc(C)c4)cc3)oc2C)cc1 (stereo not given)	·	-16%	i	·	i
NC1CCc2ccccc21 (stereo not given)	·	·	·	-2%	·
COc1ccc2oc3cc(C)[n+]([O-])c(-c4ccc(Cl)cc4)c3c2c1	22µM*	?	i	?	·
C/C(=N\O)c1cc(Cl)cc(Cl)c1O	2%	14µM*	i	?	i
CCOC(=O)c1[nH]c2ccccc2c1NC(=O)c1ccccc1OC	·	25µM*	i	·	i
O=C(Nc1cccc(NC(=O)c2c(F)cccc2F)n1)c1c(F)cccc1F	?	0%	i	-21%	i
CC(C)C[C@H]1CNC(=S)N1C[C@H]1CCCN1C[C@H](CC(C)C)N1C[C@H](CC(C)C)N(CCc2ccccc2)C1=S	·	28%	?	-32%	i
CCOC(=O)C1(C)CCN1C(=O)c1csnn1 (stereo not given)	·	20%	i	-2%	i
CN1C(=O)C2(N=c3ccccc3=N2)c2ccccc21	4%	11µM*	i	15%	i
COCc1cc(Sc2ccc(Cl)cc2)nc(C)n1	3%	11µM*	i	-6%	i
COc1ccccc1Cn1c(C)c(C(=O)NCc2ccc3c(c2)OCCO3)sc1=O	·	0%	i	0%	?
C=CCNC(=O)c1ccc(CSc2nc3ccccc3s2)cc1	2%	18µM*	i	-4%	i
COC(=O)[C@]12C[C@H](CC(=O)NCCCCc3ccccc3)C(=O)N(Cc3ccc(Cl)cc3Cl)C1=C[C@H](C(C)(C)C)O[C@@H]2C	·	·	·	·	i
CCOC(=O)c1c(C)[nH]c(C(=O)/C(C#N)=C/c2ccc(OCC)cc2)c1C	8%	16µM*	i	-8%	·
O=[N+]([O-])c1ccc(N2CCCC2)cc1N1CCCC1	-5%	16µM*	i	2%	i
c1ccc(-c2nc(NC3CC3)nc(-n3ccnc3)n2)cc1	3%	5µM*	i	3%	i
COC(=O)C1=C(C)N(Cc2ccccc2)C(=O)N[C@H]1c1ccccc1	23%	29%	i	1%	i
CC(=O)c1ccccc1OC(=O)c1ccc([N+](=O)[O-])o1	1%	10µM*	i	?	i
CCN(CC)c1nc(NC2CCN(C)CC2)c2cc(OC)c(OC)cc2n1	·	·	·	-1%	·
CCOC(=O)[C@]12CCCCC/C=C\1N(Cc1ccc(OC)cc1)C(=O)[C@H]2CC(=O)N1CCCC1	·	·	·	·	i
CCc1cc(C(=O)NNC(=S)Nc2cccc(C)c2)cs1	27%	?	i	-4%	i
CCCCc1nc(NCCNC(=O)c2ccccc2)c(C#N)c2c1CSC(C)(C)C2	-13%	22µM*	i	-7%	i
O=C(COC(=O)c1nc(Cl)ccc1Cl)NCc1ccc(Cl)cc1	-2%	18µM*	i	5%	i
CC(/C=N/n1c(COc2ccccc2)n[nH]c1=S)=C\c1ccccc1	10%	11µM*	i	·	i
